Potency, max response and outcome data for seven compounds are collected here from PubChem BioAssay (NCATS).

Assay [1] deals with TAB109. Kind of assay: qHTS profiling for inhibitors of Plasmodium falciparum proliferation (AID 504749).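 Further: 0% = DMSO vehicle and full inhibition = artemisinin control; nearly all actives have a fitted effect of over 60% in size.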 Particulars: P. falciparum in erythrocytes, SYBR Green DNA, 72 h; series mostly up to 28.7 µM. The gist of the method: (§1)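 Each compound contacts P. falciparum-infected red blood cells for 72 h at 37 C; lysis buffer (Tris, EDTA, saponin, Triton X, SYBR Green I) is added and fluorescence measured next morning; values normalized to controls.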
(In general: qHTS replaces the single test concentration by a dilution series.)

For assay [2], the system named is TAB113. The description is as above. As to conditions: P. falciparum in erythrocytes, SYBR Green DNA, 72 h; series mostly up to 28.7 µM. The gist of the method: as §1
Assay [3] deals with TAB165. Described as above. As to conditions: P. falciparum in erythrocytes, SYBR Green DNA, 72 h; series mostly up to 28.7 µM. The gist of the method: as §1
The test system of assay [4] is HEK293. Put plainly: Cytotoxic Profiling of Annotated Libraries Using Quantitative High-Throughput Screening (AID 1296008). Further: nearly all actives have a fitted effect of over 60% in size. Further: potency means the concentration at half of the fitted maximal effect. On max response: on the % scale 0 is the no-effect control and ±100 the full control effect. As to conditions: Five cell lines viability, CellTiter-Glo ATP luminescence, 48-72 h; max response: stronger effect = lower value. The gist of the method:
(§2)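 Cells exposed to compounds for 48 or 72 hr at 37 degrees Celsius. Viability read as ATP-coupled luminescence with CellTiter-Glo after 10 min at room temperature.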
(Cellular ATP, detected with luciferase, serves as a proxy for viable cell number.)

For assay [5], the system named is KB-3-1. Described as above. Particulars: Five cell lines viability, CellTiter-Glo ATP luminescence, 48-72 h; max response: stronger effect = lower value. The essentials:
as §2

In assay [6] the test system is NIH3T3. The assay is described as above. Particulars: Five cell lines viability, CellTiter-Glo ATP luminescence, 48-72 h; max response: stronger effect = lower value. The gist of the method: as §2
In assay [7] the test system is MCC-13. Kind of assay: qHTS assay to identify novel small-molecules to repurpose for Merkel cell carcinoma treatment (AID 1296009). Further: nearly all actives have a fitted effect of over 60% in size. Further: potency means the concentration at half of the fitted maximal effect. Particulars: MCC and control cell lines, CellTiter-Glo viability, 72 h; series mostly up to 46 µM. The essentials: (§3)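 Dose-response viability screen; 72 hr exposure at 37 degree celsius; CellTiter-Glo added, 10 min room temperature, luminescence read; RLUs scaled between no-cell and DMSO wells.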

The test system of assay [8] is MCC-26. Described as above. Particulars: MCC and control cell lines, CellTiter-Glo viability, 72 h; series mostly up to 46 µM. The gist of the method: as §3
Assay [9] has as its system MKL-1. The assay is described as above. As to conditions: MCC and control cell lines, CellTiter-Glo viability, 72 h; series mostly up to 46 µM. The gist of the method: as §3
The subject of assay [10] is MKL-2. The assay is described as above. Particulars: MCC and control cell lines, CellTiter-Glo viability, 72 h; series mostly up to 46 µM. The essentials:
as §3

The subject of assay [11] is UISO. The description is as above. Particulars: MCC and control cell lines, CellTiter-Glo viability, 72 h; series mostly up to 46 µM. The essentials: as §3
In assay [12] the test system is WaGa. Described as above. As to conditions: MCC and control cell lines, CellTiter-Glo viability, 72 h; series mostly up to 46 µM. The essentials:
as §3

Assay [13] has as its system C33A. Put plainly: Primary qHTS to identify gynecologic anti-cancer compounds using libraries of approved drugs and bioactive compounds (AID 1345084). Further: on the % scale 0 is the no-effect control and ±100 the full control effect; nearly all actives have a fitted effect of over 55% in size. Particulars: Gynecologic cancer cell panel viability, ATPlite luminescence, 48 h; series mostly up to 57.5 µM. The gist of the method: (§4)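 48 h compound exposure at 37 C, 5% CO2; five-point qHTS. ATPlite luminescence readout of cell ATP.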

Assay [14] deals with CAOV3. The description is as above. Particulars: Gynecologic cancer cell panel viability, ATPlite luminescence, 48 h; series mostly up to 57.5 µM. The gist of the method: as §4
Assay [15] has as its system W2. Put plainly: qHTS profiling for inhibitors of Plasmodium falciparum proliferation (AID 504749).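 Further: 0% = DMSO vehicle and full inhibition = artemisinin control; nearly all actives have a fitted effect of over 60% in size.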 As to conditions: P. falciparum in erythrocytes, SYBR Green DNA, 72 h; series mostly up to 28.7 µM. The essentials:
as §1

The subject of assay [16] is HaCat. Put plainly: Cytotoxic Profiling of Annotated Libraries Using Quantitative High-Throughput Screening (AID 1296008). Further: nearly all actives have a fitted effect of over 60% in size. Further: potency means the concentration at half of the fitted maximal effect. On max response: on the % scale 0 is the no-effect control and ±100 the full control effect. As to conditions: Five cell lines viability, CellTiter-Glo ATP luminescence, 48-72 h; max response: stronger effect = lower value. The gist of the method: as §2
Assay [17] concerns NIH3T3. Put plainly: qHTS assay to identify novel small-molecules to repurpose for Merkel cell carcinoma treatment (AID 1296009). Further: nearly all actives have a fitted effect of over 60% in size. Further: potency means the concentration at half of the fitted maximal effect. As to conditions: MCC and control cell lines, CellTiter-Glo viability, 72 h; at 44.8 µM (top of the series). The gist of the method: as §3
For assay [18], the system named is HACAT. The assay is described as above. As to conditions: MCC and control cell lines, CellTiter-Glo viability, 72 h; at 44.8 µM (top of the series) unless noted. The essentials: as §3

Records with an inconclusive call do not appear. Values without a mark were called inactive. Active and inactive are the calls of the source. The call rests on the fitted dose curve; in most records, active means well fitted curve in the direction sought with a large enough effect; inconclusive means small, poorly fitted or top-dose-only effect, or another doubt; inactive means no such curve, though single readings can be large; an effect the other way counts as inactive or inconclusive.

As to `CCN(CC)CCNC(=O)COc1ccc(OC)cc1`, the Potency entry in assay [1], in assay [2], in assay [3], in assay [7], in [8] and in assay [9] was “inactive” each time. In addition, the Potency entry in [10], in [11], in [12], in [13] and in [14] was “inactive” in each case. Also, the max response was 4.77% in assay [4], 7.84% in assay [5] and -6.7% in [6].

Consider `Nc1ccc(S(=O)(=O)Nc2cnc3ccccc3n2)cc1`, for which the Potency result in [1], in [2], in assay [3], in [15], in assay [7] and in [8] was “inactive” in each case. Further, the Potency result in assay [9], in [10], in assay [11], in assay [12], in assay [13] and in assay [14] was “inactive” in each case. Also, the max response was 1.95% in assay [4], -4.06% in assay [16] and -10.8% in assay [5]. For the same compound, the compound was classed as inactive in assay [6] and in [17].

With `Oc1ccccc1C=NCc1ccccc1`, the Potency result in [1], in assay [2], in [3], in assay [15], in assay [7] and in [8] was “inactive” throughout. Moreover, the Potency result in assay [9], in assay [10], in assay [11], in [12], in [13] and in assay [14] was “inactive” throughout. Also, the max response is -3.05% in assay [4] and -1.46% in assay [16]. The outcome in assay [6] and in [17] was inactive.

For the compound `CCOc1ccccc1OCCN[C@H](C)Cc1ccc(OC)c(S(N)(=O)=O)c1`, the Potency entry in assay [1], in [2], in assay [3], in assay [7], in [8] and in [9] was “inactive” each time. Further, the Potency entry in assay [10], in [11], in assay [12], in assay [13] and in [14] was “inactive” throughout. Also, the results for the max response in assay [4] and in [6] were -5.03% and 2.8%, respectively. Moreover, the call in assay [16] and in assay [18] was inactive.

As for `CCOc1cc(OCC)c(C(=O)CCC(=O)O)cc1OCC`, the Potency entry in assay [1], in assay [2], in assay [3], in assay [15], in assay [7] and in assay [8] was “inactive” each time. The Potency entry in [9], in [10], in [11], in assay [12], in [13] and in assay [14] was “inactive” throughout. Besides, the max response in assay [4] is -0.0497%. The outcome in assay [16], in assay [6], in assay [18] and in [17] was inactive.

In the case of `CCO[C@@H]1O[C@H](C(COCc2ccccc2)OCc2ccccc2)[C@H](OCc2ccccc2)[C@H]1O` (stereo partly specified), the Potency in [4] was 16.8 µM (active); in assay [12] it was 26.6 µM (active). In assay [5], the max response was -15.4%. Besides, the Potency entry in assay [7], in assay [8], in [9] and in assay [13] was “inactive” each time.

As to `Nc1nc(N)c(-c2ccccc2)s1`, the Potency result in [1], in [2], in assay [3], in assay [15], in assay [7] and in [8] was “inactive” throughout. The Potency result in assay [9], in assay [10], in [11], in [12] and in assay [13] was “inactive” in each case. Also, the max response was -1.75% in [4], -10.8% in assay [16], -0.967% in [5] and 2.51% in assay [6].
